PubChem BioAssay AID463173 (ICCB-Longwood Screening Facility, Harvard Medical School, 2010)
Hit rate of the full screen: of about 52,000 compounds, about 4,300 (8.3%) were called active. This is one part of a sample in which actives are shown more often than they occur. Unmarked numbers belong to inactive results. Rule as the data show it: active = survival mostly below about 52% (no sharp cut-off); inactive = mostly above about 56%.

These molecules were tested on DeltatarO mutant (assay: growth inhibition of S. aureus wild type versus tarO mutant, primary screen, teichoic acid synthesis inhibitors, RN4220, OD600 (AID 463173)). Details: OD600, 18 h, stronger effect = lower value, screened at 18.75 µg/mL (by protocol).

SMILES | survival
COc1ccc(CN2CCN(Cc3cc(=O)oc4cc(C)ccc34)CC2)c(OC)c1OC | 101%
CCOc1ccc(CN(C(=O)c2nc(SC)ncc2Cl)C2CCS(=O)(=O)C2)cc1 (stereo not given) | 88%
Cc1cc(C)cc(NC(c2cccc(Cl)c2)c2nnc(-c3ccccc3)o2)c1 (stereo not given) | 92%
CCOC(=O)c1cc2c(=O)n3ccccc3nc2n(Cc2ccco2)c1=NC(=O)c1cc(C)cc(C)c1 | 29% (active)
NS(=O)(=O)c1ccc(NC(=O)CCn2c(=O)oc3ccccc32)cc1 | 73%
CC1C(=O)OC(c2ccccc2)C(C)(C)C1=O (stereo not given) | 94%
CC(C)N(C(=O)Cn1cc(S(=O)(=O)Cc2ccc(C(F)(F)F)cc2)c2ccccc21)C(C)C | 54%
CCc1ccccc1N1C(=O)N(CC(=O)c2ccc(Cl)cc2)c2ccccc2S1(=O)=O | 82%
CCn1c2ccccc2c2cc(NC(=O)COc3cccc(C)c3)ccc21 | 27% (active)
COc1cccc(Nc2sc(C(=O)c3ccc(F)cc3)c(N)c2C(=O)NCc2ccc(Cl)cc2)c1 | 8% (active)
Cn1c(=O)[nH]c(=O)c2c1nc(CN1CCN(c3ccccc3F)CC1)n2Cc1ccc(F)cc1 | 122%
O=C(NCc1ccc(F)cc1)c1cnc(N2CCOCC2)c2ccccc12 | 95%
O=C(NC1CCCCC1)N(Cc1ccccc1)Cc1cc2cc3c(cc2[nH]c1=O)OCCO3 | 52%
Cc1nc(-c2ccc(F)cc2)sc1CCNC(=O)c1ccccc1C(F)(F)F | 97%
CC1CCc2c(sc(NC(=O)CCCOc3ccc(C(C)(C)C)cc3)c2C(N)=O)C1 (stereo not given) | 60%
Cc1ccc(Sc2c(C)nn(C(=O)c3ccc(Br)cc3)c2C)cc1 | 16% (active)
O=C(Nc1ccc(C(F)(F)F)cc1)c1cc(S(=O)(=O)NC2CCCCCC2)ccc1F | 25% (active)
O=C(NCCN1CCOCC1)c1ccncc1 | 96%
CC(C)c1ccc(NC(=O)C2CCCN(S(=O)(=O)c3cccc4cccnc34)C2)cc1 (stereo not given) | 71%
COc1cccc(CNC(=O)CN2C(=O)COc3ccc(S(=O)(=O)Nc4ccccc4)cc32)c1 | 77%
COc1ccc(Cl)cc1C(=O)Nc1sc2c(c1C(=O)OC(C)C)CCCC2 | 61%
Cc1ccc(C(=O)N2CCc3cc(CNC(=O)c4ccnn4C)ccc32)cc1 | 91%
O=[N+]([O-])c1cc(-c2nc(-c3ccccc3)no2)ccc1N1CCN(c2ccccc2)CC1 | 77%
Cc1ccc2nc(CSc3nnc(NC(=O)CC(C)C)s3)cc(=O)n2c1 | 76%

SMILES | survival
CCn1cnc2cc(NCc3ccc(N(C)C)cc3)ccc21 | 72%
COC(=O)c1cc(NC(=O)[C@H](CCS(C)(=O)=O)N2Cc3ccccc3C2=O)cc(C(=O)OC)c1 | 86%
CCOC(=O)c1scc(-c2ccc(C)cc2)c1S(=O)(=O)Nc1cc(Cl)ccc1OC | -5% (active)
COc1c(C)cccc1C(=O)Nc1ccc(Cl)c(-c2nc3cc(C)ccc3o2)c1 | 6% (active)
CCOC(=O)c1c(NC(=O)COc2ccc(C(C)(C)C)cc2)sc2c1CCCC2 | 75%
Cc1ccn2c(Nc3ccccc3C)c(-c3ccccc3)nc2c1 | 0% (active)
COc1ccc(CNC(=O)Cc2ccc(NC(=O)N3CCSc4ncccc43)cc2)cc1 | 95%
CCc1ccc(-c2cn3c(n2)sc2cc(C(=O)NC4CCCCC4)ccc23)cc1 | 87%
Cc1cc(C)cc(NC(=O)CSc2nc(-c3ccccc3)c3cc(F)ccc3n2)c1 | 87%
Oc1c(C(c2ccccc2F)N2CCC3(CC2)OCCO3)sc2nc(-c3ccco3)nn12 (stereo not given) | 102%
Cc1ccc(Nc2nc(N)nc(CSc3nc4ccccc4s3)n2)cc1 | 25% (active)
COc1ccc(NC(=O)c2oc3ccccc3c2NC(=O)c2cccc(F)c2)c(OC)c1 | 95%
CNC(=O)c1ccc2nc(CCc3ccccc3)oc2c1 | 80%
COc1ccc(C2CC(=O)Nc3c2c(=O)[nH]c2nc4ccccc4n32)cc1OC (stereo not given) | 133%
CCCNC(=O)c1cnc2c(-c3ccc(OCC)c(OCC)c3)c(C)nn2c1-c1ccccc1 | 92%
C#CCn1c(C2CC(=O)N(c3ccc(OCC)cc3)C2)nc2ccccc21 (stereo not given) | 62%
Cc1ccc(Nc2cc(C(=O)NCc3cccs3)c3ccccc3n2)c(C)c1 | 72%
Cc1ccc(CSCCNC(=O)C2CCN(S(=O)(=O)Cc3ccccc3)CC2)cc1 | 99%
Cc1cc(-c2nc3ncccc3o2)ccc1NC(=O)c1ccc(Br)cc1 | 174%
O=C1CC(c2nc(-c3ccc(Cl)cc3)no2)CN1c1ccc2c(c1)OCCO2 (stereo not given) | 115%
COc1ccc(NC(=O)Cn2nnc3sc4c(c3c2=O)CCCC4)cc1 | 61%
COc1ccc(S(=O)(=O)NCC(c2ccco2)N2CCN(c3ccc(F)cc3)CC2)cc1 (stereo not given) | 84%
COc1ccc(-c2nc3n(n2)C(c2ccccc2OC)C(C(=O)Nc2cccnc2)=C(C)N3)cc1 (stereo not given) | 80%
Brc1ccc(-c2cn3cc(Cc4ccccc4)sc3n2)cc1 | 64%

SMILES | survival
Cc1cc(C)c(NC(=O)CN2c3ccccc3S(=O)(=O)c3ccccc32)c(C)c1 | 106%
Cc1cccc(C(=O)N2CCc3cc(CNC(=O)CCc4ccccc4)ccc32)c1 | 60%
Oc1c(C(c2ccccc2)N2CCN(Cc3ccccc3)CC2)sc2nc(-c3ccco3)nn12 (stereo not given) | 37% (active)
COc1ccc(-c2noc(CSc3nnc(C)n3-c3ccc(C)cc3)n2)cc1OC | 59%
COc1cccc(NC(=O)C(=O)NCC(c2cccnc2)N2CCN(c3ccccc3)CC2)c1 (stereo not given) | 97%
N#Cc1c(N2C(=O)C3C4C=CC(C4)C3C2=O)sc2c1CCCC2 (stereo not given) | 71%
COc1ccc(-n2ccnc(NCc3ccc(Cl)cc3)c2=O)cc1 | 8% (active)
Cc1ccc(-c2nc3cc(Cl)ccc3o2)cc1NC(=O)c1cc2ccccc2o1 | 43% (active)
Fc1ccc2ncc3c(-c4ccccc4)n[nH]c3c2c1 | 83%
Cc1cc(C)cc(OCC(=O)Nc2nc(-c3ccc(F)cc3)ns2)c1 | 89%
O=C(CNS(=O)(=O)c1ccc(Cl)cc1)NN=C1CCCCC1 | 92%
CCN(CC)c1ccc(NC(=O)c2cc(CN3CCCC3)on2)c(C)c1 | 102%
Cc1ccc2c(c1)c1c(c(=O)n(Cc3ccccc3)c(=O)n1Cc1cccc(F)c1)n2C | 89%
COc1ccc(CNC(=O)CCS(=O)(=O)c2ccc3c(c2)oc(=O)n3C)cc1 | 75%
CC(=O)Nc1ccc2nc3c(=O)[nH]c(=O)[nH]c3nc2c1 | 72%
COc1ccc(N(C)C(=O)c2nn(-c3ccc(C)cc3)c(=O)n(C)c2=O)c(OC)c1 | 82%
Cc1ccc(OCCSc2nc3ccccc3n2CCC(=O)O)cc1C | 47% (active)
Cc1ccc(NC(=O)Cn2c(=O)n(CCc3ccccc3)c(=O)c3c4c(sc32)CCCC4)cc1C | 97%
CCOc1ccc(C(=O)NC2CCN(C(=O)NCc3ccccc3)CC2)cc1 | 84%
CN(C)CCNC(=O)c1ccc(-n2c(-c3ccccc3)cc3c2CCCCC3)cc1 | 53%
O=C(NCc1ccc(Cl)cc1)c1cnc(N2CCCCC2)c2ccccc12 | 84%
Cc1cc(Nc2ccc(F)cc2)nc(-n2nc(C)cc2C)n1 | 70%
CCN(CC)C(=O)Cn1nnc2sc(-c3ccccc3)cc2c1=O | 56%
O=C(CNCC1CCCCC1)Nc1cccc(F)c1 | 88%

SMILES | survival
COc1cc2nc(C3CCC3)n(NC(=O)c3ccco3)c(=O)c2cc1OC | 82%
CCN(CC)C(=O)c1sc2c(c1C)c(=O)n(-c1ccc(Cl)c(Cl)c1)c(=O)n2Cc1cc(=O)n2c(C)cccc2n1 | 32% (active)
CCOC(=O)c1cc(-c2ccc(OC)cc2)n(CCC(=O)Nc2cccc(C)c2C)c1C | 93%
Cc1cc(=O)n2c(C(=O)Nc3ccc(C)c(C)c3)c(C(=O)Nc3ccccc3)sc2n1 | 52%
Cc1cc(C)cc(NC(=O)C2CCCN(S(=O)(=O)c3cccc4nsnc34)C2)c1 (stereo not given) | 105%
CC(C)NS(=O)(=O)c1ccc2nc(NC(=O)c3cncc(Br)c3)sc2c1 | 87%
Cc1nc2nc(SCc3c(F)cccc3Cl)nn2c(C)c1Cc1ccccc1 | 66%
Cc1cccc(Nc2nc(-c3ccccc3)nc3ccccc23)c1 | 1% (active)
CCN(CC)C(=O)Cn1cc(SCC(=O)Nc2ccccc2C)c2ccccc21 | 74%
O=C(CSc1nc2c(oc3ccccc32)c(=O)n1Cc1ccco1)Nc1cccc(Cl)c1 | 62%
COc1ccc(-n2ncc(C(=O)N3CCN(C(=O)c4ccco4)CC3)c2C2CCN(C(=O)OC(C)(C)C)CC2)cc1 | 86%
COc1ccc(-c2cc(C(F)(F)F)nc(SCC(=O)NCCc3ccc(OC)c(OC)c3)n2)cc1 | 59%
COc1cccc(CNC(=O)CN2C(=O)N(c3ccc(C)cc3C)S(=O)(=O)c3ccccc32)c1OC | 65%
ON(Cn1nnc2ccccc21)Cn1nnc2ccccc21 | 102%
CCc1ccccc1NC(=O)Cn1nnc(C(=O)NCc2cccc(OC)c2)c1N | 70%
O=C(CSc1nc2nccnc2c(=O)n1CCc1c[nH]c2ccccc12)Nc1ccc(F)cc1 | 29% (active)
CCSc1nnc(C2CCCN(C(=O)NCc3ccccc3)C2)n1C (stereo not given) | 84%
COc1ccc(NC(=O)c2ccco2)cc1NC(=O)COc1cc(C)cc(C)c1 | 121%
Cc1cc(C)cc(NC(=O)N2CCC(CN3CCc4ccccc4C3)CC2)c1 | 72%
COc1ccc(C2CC(=O)c3cc(-c4nc(-c5cccc([N+](=O)[O-])c5)cs4)c(=O)n(-c4ccc(C)c(C)c4)c3C2)cc1 (stereo not given) | 156%
Cc1ccc(-c2cc3ncc(C(=O)c4cc([N+](=O)[O-])ccc4O)cn3n2)cc1 | 8% (active)
Cc1ccc(NC(=O)Cn2c(-c3cncs3)nc3ccccc32)c(Br)c1 | 63%
Cc1cc(C)c(S(=O)(=O)N2CCN(Cc3ccc4c(c3)OCO4)CC2)cc1C | 13% (active)
